Test results from PubChem BioAssay AID1159580 (chemical genetic matrix, 2015).
About 2,000 (36%) of roughly 5,500 compounds were called active. Not shown: some 18% with an inconclusive outcome. No stated cut-off is given here; in the data, active means normalized growth mostly below about 0.91 (no sharp cut-off); inconclusive means no clear call, values can overlap the other calls; inactive means mostly above about 0.92. Some of the results follow.

Assay: chemical genetic growth profiling, strain panel (AID 1159580);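 further: tested at 20 µM; growth read once vehicle control cultures reached saturation at 30 °C; 1 = growth at the plate median or of vehicle wells; lower values mean less growth of the strain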
Details: S. cerevisiae deletion strains, growth OD

Measured: normalized growth

FC(F)(F)COCC(F)(F)F
inactive: locus YAL021C, strain ccr4, active compounds read low 1.02 | locus YAL026C, strain drs2, active compounds read low 1.04 | locus YAL030W, strain snc1, active compounds read low 0.993 | locus YBL061C, strain skt5, active compounds read low 1.03 | locus YBR009C, strain hhf1, active compounds read low 0.998 | locus YBR023C, strain chs3, active compounds read low 1.03 | locus YBR171W, strain sec66, active compounds read low 1.01 | locus YBR231C, strain swc5, active compounds read low 1.02 | locus YBR279W, strain paf1, active compounds read low 1.02 | locus YCL011C, strain gbp2, active compounds read low 1.02 | locus YCL016C, strain dcc1, active compounds read low 1.03 | locus YCL069W, strain vba3, active compounds read low 1.03 | locus YCR088W, strain abp1, active compounds read low 1.01 | locus YDL005C, strain med2, active compounds read low 1.01 | locus YDL040C, strain nat1, active compounds read low 1.02 | locus YDR001C, strain nth1, active compounds read low 1.01 | locus YDR069C, strain doa4, active compounds read low 1.02 | locus YDR137W, strain rgp1, active compounds read low 1.03 | locus YDR159W, strain sac3, active compounds read low 0.963 | locus YDR195W, strain ref2 0.996 | locus YDR297W, strain sur2, active compounds read low 1.01 | locus YDR334W, strain swr1, active compounds read low 1.01 | locus YDR335W, strain msn5, active compounds read low 1.03 | locus YDR392W, strain spt3, active compounds read low 0.971 | locus YEL003W, strain gim4, active compounds read low 0.992 | locus YEL037C, strain rad23, active compounds read low 1.01 | locus YEL061C, strain CIN8 (second series), active compounds read low 1 | locus YER015W, strain faa2, active compounds read low 1.02 | locus YER016W, strain bim1, active compounds read low 1.03 | locus YER111C, strain swi4, active compounds read low 1.01 | locus YER155C, strain BEM2 (second series), active compounds read low 0.986 | locus YFR010W, strain ubp6, active compounds read low 0.999 | locus YGL167C, strain pmr1, active compounds read low 1.02 | locus YGL173C, strain kem1, active compounds read low 1 | locus YGL227W, strain vid30, active compounds read low 1.02 | locus YGL240W, strain doc1, active compounds read low 0.996 | locus YGL253W, strain hxk2, active compounds read low 1.03 | locus YHR013C, strain ard1, active compounds read low 1.02 | locus YHR027C, strain rpn1, active compounds read low 1.02 | locus YHR030C, strain SLT2, active compounds read low 0.998 | locus YHR079C, strain IRE1, active compounds read low 0.96 | locus YHR142W, strain chs7, active compounds read low 1.03 | locus YJL092W, strain hpr5, active compounds read low 1.02 | locus YJL095W, strain BCK1 (second series), active compounds read low 1.03 | locus YJL095W, strain BCK1, active compounds read low 1 | locus YJL115W, strain asf1, active compounds read low 1.02 | locus YJL129C, strain trk1, active compounds read low 1.04 | locus YJL154C, strain vps35, active compounds read low 1.04 | locus YJL164C, strain tpk1, active compounds read low 1.02 | locus YJL166W, strain qcr8, active compounds read low 0.986 | locus YJL187C, strain SWE1, active compounds read low 1.02 | locus YJR066W, strain TOR1, active compounds read low 0.938 | locus YKL160W, strain elf1, active compounds read low 1.01 | locus YKR026C, strain gcn3, active compounds read low 1.01 | locus YKR091W, strain srl3, active compounds read low 1.01 | locus YLL001W, strain dnm1, active compounds read low 0.988 | locus YLL026W, active compounds read low 1 | locus YLL041C, strain sdh2, active compounds read low 1.02 | locus YLR027C, strain aat2, active compounds read low 1.02 | locus YLR113W, strain HOG1, active compounds read low 0.999 | locus YLR221C, strain rsa3, active compounds read low 0.996 | locus YLR258W, strain gsy2, active compounds read low 1.04 | locus YLR262C, strain YPT6 (second series), active compounds read low 0.992 | locus YLR320W, strain mms22, active compounds read low 0.968 | locus YLR342W, strain FKS1, active compounds read low 1.03 | locus YLR357W, strain rsc2, active compounds read low 1.01 | locus YLR370C, strain arc18, active compounds read low 1.03 | locus YLR384C, strain iki3, active compounds read low 1.02 | locus YML120C, strain ndi1, active compounds read low 1 | locus YMR058W, strain fet3, active compounds read low 1.04 | locus YMR125W, strain sto1, active compounds read low 1.04 | locus YMR129W, active compounds read low 1 | locus YMR205C, strain PFK2, active compounds read low 1 | locus YMR231W, strain pep5, active compounds read low 1.01 | locus YNL071W, strain lat1, active compounds read low 1.03 | locus YNL183C, strain NPR1, active compounds read low 0.948 | locus YNL209W, strain ssb2, active compounds read low 1.03 | locus YNL248C, strain rpa49, active compounds read low 1.04 | locus YNL322C, strain KRE1 (second series), active compounds read low 1.02 | locus YNR049C, strain mso1, active compounds read low 1.01 | locus YOR001W, strain rrp6, active compounds read low 0.986 | locus YOR070C, strain gyp1, active compounds read low 1.01 | locus YOR080W, strain dia2, active compounds read low 1.01 | locus YOR083W, strain WHI5, active compounds read low 0.981 | locus YOR106W, strain vam3, active compounds read low 1.04 | locus YOR231W, strain MKK1, active compounds read low 0.993 | locus YOR265W, strain rbl2, active compounds read low 1.01 | locus YOR270C, strain vph1, active compounds read low 1.07 | locus YOR290C, strain snf2, active compounds read low 1.03 | locus YPL051W, strain arl3, active compounds read low 1.03 | locus YPL078C, strain atp4, active compounds read low 1.03 | locus YPL106C, strain sse1, active compounds read low 0.983 | locus YPL240C, strain hsp82, active compounds read low 1 | locus YPL256C, strain CLN2, active compounds read low 0.948
